{"source": "PubChem BioAssay AID449762", "about": "(Southern Research Specialized Biocontainment Screening …, 2010)", "note": "About 1,900 (0.58%) of roughly 330,000 compounds were called active. Another 4% or so got no clear call; they are omitted. No stated cut-off is given here; in the data, inconclusive means inhibition above about 70% without an active follow-up result; inactive means below that. These entries were drawn from the full list. Measured potencies and affinities stand elsewhere.", "data": [{"experiment": "M. tuberculosis growth inhibition, HTS (AID 449762);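 further: bacterial growth assessed after seven days of incubation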", "settings": "M. tuberculosis H37Rv growth inhibition, 7H9 media; at 25 µM; active compounds read high", "values": [{"smiles": "COc1ccc(NS(=O)(=O)c2ccc3nc(COc4ccc(C#N)cc4)[nH]c3c2)cc1", "inhibition": "4.82% (inactive)"}, {"smiles": "COc1ccc(NS(=O)(=O)c2ccc3nc(COc4ccc5ccccc5c4)[nH]c3c2)cc1", "inhibition": "0.01% (inactive)"}, {"smiles": "CCOc1ccc(N2C(=O)C3CC(C)=C(C)CC3C2=O)c([N+](=O)[O-])c1", "note": "(stereo not given)", "inhibition": "-11.3% (inactive)"}, {"smiles": "CCCCCn1c(SC(C)C(C)=O)nc2c1c(=O)[nH]c(=O)n2C", "note": "(stereo not given)", "inhibition": "-12.7% (inactive)"}, {"smiles": "Cc1cc(Cl)c(OCCCN(C)C)c(Br)c1", "inhibition": "2.02% (inactive)"}, {"smiles": "COc1cc2[nH]c3c(Cl)ncnc3c2cc1OC", "inhibition": "-3.36% (inactive)"}, {"smiles": "COc1ccc2c([N+](=O)[O-])c(Cl)[nH]c2c1", "inhibition": "-1.29% (inactive)"}, {"smiles": "CCOC(=O)C1=C(C)OC(N)=C(C#N)C1c1c(C)nn(-c2ccccc2)c1Cl", "note": "(stereo not given)", "inhibition": "-3.55% (inactive)"}, {"smiles": "Cc1ccc2c(c1)nnn2C1CCN(CC(=O)c2ccc(Cl)cc2)CC1", "inhibition": "2.57% (inactive)"}, {"smiles": "Cc1ccc2c(c1)nnn2C1CCN(CC(=O)Nc2ccc(F)cc2)CC1", "inhibition": "-1.73% (inactive)"}, {"smiles": "CCSC(=Nc1ccccc1)C1=C(O)COC1=O", "inhibition": "3.26% (inactive)"}, {"smiles": "OC(CNCCc1c[nH]c2ccccc12)c1ccccc1", "note": "(stereo not given)", "inhibition": "-1.92% (inactive)"}, {"smiles": "NCC(c1ccc(Cl)cc1Cl)c1c[nH]c2ccccc12", "note": "(stereo not given)", "inhibition": "34.8% (inactive)"}, {"smiles": "COC(=O)c1sc(N)c(C(=O)OC)c1COC(=O)C1CC(=O)N(Cc2ccco2)C1", "note": "(stereo not given)", "inhibition": "-7.71% (inactive)"}, {"smiles": "CCOc1ccc(CCNS(=O)(=O)c2ccc3c(c2)NC(=O)CO3)cc1OCC", "inhibition": "-0.19% (inactive)"}, {"smiles": "CCOc1ccc(NCc2nc3ccccc3n2CCOc2ccccc2)cc1", "inhibition": "33.8% (inactive)"}, {"smiles": "c1ccc(NCc2nc3ccccc3n2CCOc2ccccc2)cc1", "inhibition": "5.47% (inactive)"}, {"smiles": "CCNc1nc(NCC)nc(N/N=C/c2ccccc2)n1", "inhibition": "-2.44% (inactive)"}, {"smiles": "O=[N+]([O-])c1ccc(/C=N/Nc2nc(N3CCCCCC3)nc(N3CCCCCC3)n2)o1", "inhibition": "-9.1% (inactive)"}, {"smiles": "CC(C)NS(=O)(=O)c1ccc(CCC(=O)N2CCC(C(N)=O)CC2)cc1", "inhibition": "-7.28% (inactive)"}, {"smiles": "Cc1ccccc1C(=O)Oc1cc(N)n(S(C)(=O)=O)n1", "inhibition": "-5.9% (inactive)"}, {"smiles": "NCCCn1c(C(=O)c2ccc(Cl)cc2)c2ccc(C(F)(F)F)cc2[n+]1[O-]", "inhibition": "1.61% (inactive)"}, {"smiles": "NC(=O)CCCn1c(C(=O)c2ccc(Cl)cc2)c2ccc([N+](=O)[O-])cc2[n+]1[O-]", "inhibition": "-3.8% (inactive)"}, {"smiles": "COc1ccc(CCN2CC(C(=O)NCc3ccco3)CC2=O)cc1OC", "note": "(stereo not given)", "inhibition": "-1.89% (inactive)"}, {"smiles": "CCN1CCN(c2ccc(S(=O)(=O)N3CCOCC3)cc2NC(=O)COc2ccc(F)cc2Cl)CC1", "inhibition": "2.58% (inactive)"}, {"smiles": "C[C@H](NC(N)=O)C(=O)Nc1ccc(OCc2ccccc2)cc1", "inhibition": "2.2% (inactive)"}, {"smiles": "C/C(=N\\NC(=O)c1ccccc1F)c1ccc2c(c1)Nc1ccccc1S2", "inhibition": "-0.8% (inactive)"}, {"smiles": "C/C(=N\\NC(=O)c1ccc(C)cc1C)c1ccc2c(c1)Nc1ccccc1S2", "inhibition": "7.51% (inactive)"}, {"smiles": "O=C1C=C(c2cccc3c2sc2ccccc23)C[C@@H](c2ccc(Cl)cc2)C1", "inhibition": "-0.695% (inactive)"}, {"smiles": "CCCC(=O)Nc1ccc(C(N)=O)cc1", "inhibition": "-1.73% (inactive)"}, {"smiles": "CSc1ccc(/C=C/C(=O)Nc2ccccc2)cc1", "inhibition": "10.6% (inactive)"}, {"smiles": "CSc1nsc(SCC(=O)NC2CCCCC2)n1", "inhibition": "66.1% (inactive)"}, {"smiles": "Cc1nnc(SCC(=O)N2CCCCC2)s1", "inhibition": "-0.73% (inactive)"}, {"smiles": "COc1cc(OC)c(C(=O)OCC(=O)Nc2c(C)n(C)n(-c3ccccc3)c2=O)cc1OC", "inhibition": "1.54% (inactive)"}, {"smiles": "O=C1NC[C@H](c2ccccc2)N(CC2CCCCC2)C1=O", "inhibition": "-2.23% (inactive)"}, {"smiles": "C/C(=N\\Nc1ccc([N+](=O)[O-])cc1)c1ccc(N)cc1", "inhibition": "-12.2% (inactive)"}, {"smiles": "C/C(=N\\Nc1ccccc1)c1cccc(N)c1", "inhibition": "-1.02% (inactive)"}, {"smiles": "Cn1cnc(S(=O)(=O)N2CCN(c3ccc(Cl)cc3)CC2)c1", "inhibition": "1.05% (inactive)"}, {"smiles": "CC(C)COC(=O)Nc1ccccc1C(=O)N1CCOCC1", "inhibition": "-0.44% (inactive)"}, {"smiles": "Cc1ccc(N(Cc2cc3ccccc3[nH]c2=O)S(C)(=O)=O)cc1", "inhibition": "-5.78% (inactive)"}, {"smiles": "O=c1[nH][nH]c(-c2ccccc2O)c1C(C[N+](=O)[O-])c1ccccc1", "note": "(stereo not given)", "inhibition": "25.6% (inactive)"}, {"smiles": "Cc1[nH]c2ccccc2c1C(C[N+](=O)[O-])c1cccc(O)c1", "note": "(stereo not given)", "inhibition": "0.72% (inactive)"}, {"smiles": "O=C(N/N=C/c1ccco1)c1cc(-c2cccc(Br)c2)nc2ccccc12", "inhibition": "5.09% (inactive)"}, {"smiles": "CCNC(=S)/N=C(\\N)Nc1nc(C)c2cc(C)ccc2n1", "inhibition": "26.4% (inactive)"}, {"smiles": "CCOc1ccc2nc(N/C(N)=N/C(=S)Nc3ccc(OC)cc3)nc(C)c2c1", "inhibition": "1.27% (inactive)"}, {"smiles": "Cc1cccc(NC(=S)/N=C(\\N)Nc2nc(C)c3cc(C)ccc3n2)c1", "inhibition": "8.71% (inactive)"}, {"smiles": "CCOc1ccc2nc(N/C(N)=N/C(=S)Nc3ccc(C)c(C)c3)nc(C)c2c1", "inhibition": "39.5% (inactive)"}, {"smiles": "COc1ccc(N2CCN(C(=O)c3cc4cc(Cl)ccc4[nH]3)CC2)cc1", "inhibition": "-7.94% (inactive)"}, {"smiles": "COc1ccc(Cl)cc1NC(=O)CN1CCCCCC1", "inhibition": "-5.19% (inactive)"}, {"smiles": "Cc1ccc(S(=O)(=O)CC(=O)N2CCN(c3ccc(F)cc3)CC2)cc1", "inhibition": "-10.4% (inactive)"}, {"smiles": "O=c1c2ccccc2c(=O)n2n1Cc1ccccc1C2", "inhibition": "0% (inactive)"}, {"smiles": "CCC1CSC(Nc2ccc(C(=O)/C=C/c3ccc(Oc4ccccc4)cc3)cc2)=N1", "note": "(stereo not given)", "inhibition": "4.72% (inactive)"}, {"smiles": "Cc1cccc(/C=C/C(=O)c2ccc(N3CCOCC3)cc2)c1", "inhibition": "-1.54% (inactive)"}, {"smiles": "Cc1ccc(N(CC(O)CN2C(=O)NC(C)(C)C2=O)S(=O)(=O)c2ccc([N+](=O)[O-])cc2)cc1", "note": "(stereo not given)", "inhibition": "0.97% (inactive)"}, {"smiles": "COC(=O)c1cc(C(=O)OC)[nH]n1", "inhibition": "-0.31% (inactive)"}, {"smiles": "COc1ccccc1NC(=O)N1CCCC1C(=O)NCc1ccccc1Cl", "note": "(stereo not given)", "inhibition": "3.2% (inactive)"}, {"smiles": "Cc1ccc(S(=O)(=O)/N=C(\\CN2CCOCC2)N2CCOCC2)cc1", "inhibition": "2.72% (inactive)"}, {"smiles": "Cc1ccc(S(=O)(=O)/N=C(\\CN2CCCCC2)N2CCOCC2)cc1", "inhibition": "-3.15% (inactive)"}, {"smiles": "CC(=O)c1c(C)[nH]c(C(=O)CSc2nc3ccccc3c(=O)n2CCCO)c1C", "inhibition": "10.8% (inactive)"}, {"smiles": "O=C(NC1CCOCC1)C1CCC(=O)N(Cc2ccc(Cl)cc2)C1", "note": "(stereo not given)", "inhibition": "-7.32% (inactive)"}]}]}
